# Data as given in PubChem BioAssay (Tox21).
# Records with an inconclusive call do not appear. Unmarked numbers belong to inactive results. Active and inactive are the calls of the source. Calls come from the whole dose curve; as a rule, active = well fitted cell-killing curve with a large enough effect in the repeat runs; inconclusive = weak or mixed curves, or effect the other way; inactive = flat fitted curve, though single readings scatter.
# Test: Caspase-3/7 induction in HepG2 cells by small molecules, qHTS cell viability counter screen (AID 1346981); note: nearly all actives have a fitted effect of over 30% in size
# Conditions: CellTiter-Fluor fluorescence, 17 h; series mostly up to 92.4 µM; activity change, negative = cytotoxicity: at the top concentration
# Excerpt: U.S. Tox21 Program National Center for Advancing Translational Sciences [NCATS] NIH Chemical Genomics Center [NCGC] U.S. Environmental Protection Agency [EPA] National Institutes of Environmental Health Sciences [NIEHS] National Toxicology Program [NTP] U.S. Food and Drug Administration [FDA] Tox21 Assay Overview: Apoptosis is a process of programmed cell death and plays a central role in the development of multicellular organisms. It is a highly regulated process and induces cell death by activating caspases, which are the members of cysteine aspartic acid-specific protease (caspase) family. Caspases involved in apoptosis are classified by their mechanism of action as initiator caspases (caspase-2, -8, -9 and -10) and executioner caspases (caspase-3, -6, and -7). Inhibition of apoptosis results in number of cancers, autoimmune diseases, inflammatory diseases and viral infection. To identify small molecule compounds that induce apoptosis, a homogeneous, luminescent Caspase-Glo 3/7 assay was used. Wild type HepG2 cells were used to screen Tox21 libraries for identifying caspase-3/7 activity inducers. Also cytotoxicity of the compounds was tested in parallel by measuring the cell viability using CellTiter-Fluor assay system in the same wells.
# Tox21 Assay Protocol Summary: HepG2 cells were dispensed at 2,000 per well in 5uL of culture medium into white solid bottom 1536-well plates (Corning Life Sciences, Corning, NY) using a Multidrop Combi (Thermo Scientific, Waltham, MA) dispenser. The assay plates were incubated at 37 C and 5% CO2 for 5hr, and then 23nL of compounds dissolved in DMSO and positive control were transferred using a Pintool station ([…], San Diego, CA). The assay plates were incubated at 37C and 5% CO2 for 17hr. For cytotoxicity read, after 16hr incubation at 37C, 1uL CellTiter-Fluor reagent (Promega Corporation, Madison, WI) was added to each well of the assay plates using Flying Reagent Dispenser (FRD, Aurora Discovery, San Diego, CA). After 1hr incubation at 37C and 5% CO2, the fluorescence signal was quantified using a ViewLux plate reader (PerkinElmer, Shelton, CT).
# % is set by controls: 0 for no effect and ±100 for the full control effect; potency is the fitted concentration of half-maximal effect.
SMILES,"activity change, negative = cytotoxicity",Potency
NC(=O)Nc1ccc(Cl)c(Cl)c1,-0.353%,
O=C(C(=O)c1ccccc1)c1ccccc1,0.0694%,
O=C(Nc1ccccc1)Nc1ccccc1,-1.55%,
COc1ccc([C@@H]2Sc3ccccc3NC(=O)[C@@H]2O)cc1,9.26% [at 42.5 µM],
COc1ccccc1N=Nc1c(S(=O)(=O)O)cc2cc(S(=O)(=O)O)cc(NC(C)=O)c2c1O,,25.7 µM (active)
O=C(CCCCCCCCC#CI)Oc1ccccc1,1.72% [at 42.5 µM],
CCCC1C(CC)=CC(CC)=CN1c1ccccc1 (stereo not given),-8.73%,
NC(=O)Nc1ccc(Cl)cc1,-5.57%,
CN(C(=O)C(Cl)Cl)c1ccc(OC(=O)c2ccco2)cc1,6.2% [at 42.5 µM],
C[C@]12CCC(=O)C=C1C=C[C@@H]1[C@@H]2CC[C@@]2(C)[C@H]1CC[C@@]21CCC(=O)O1,0.23% [at 42.5 µM],
COCCOC(=O)C1=C(C)NC(C)=C(C(=O)OC/C=C/c2ccccc2)C1c1cccc([N+](=O)[O-])c1 (stereo not given),,29.8 µM (active)
C=CC(C)(O)CCCC(C)CCCC(C)CCCC(C)C (stereo not given),1%,
N#C/C(=C1\SCC(c2ccccc2Cl)S1)n1ccnc1 (stereo not given),-1.81% [at 42.5 µM],
Cc1ccnc2ccccc12,-2.32%,
CCCOCCOCCO,-17.6%,
CCC(C)(C)C1CCC(O)CC1 (stereo not given),5.15%,
Cn1c(=O)c2c(ncn2CC(=O)O)n(C)c1=O,1.6% [at 42.5 µM],
COC(OC)(C(=O)c1ccccc1)c1ccccc1,-0.15%,
O=C(O)c1c(O)c(-c2ccccc2)nc2ccccc12,-4.43% [at 42.5 µM],
C=CC(C)=CCC=C(C)C,0.898%,

SMILES,"activity change, negative = cytotoxicity",Potency
O=S1OCCO1,6.04%,
Oc1cc(O)c(Cl)cc1Cl,2.4%,
CCCCCCCCCCCCCCC[C@H](O)[C@@H](N)CO,-10.5% [at 42.5 µM],
C[Si](NC1CCCCC1)(NC1CCCCC1)NC1CCCCC1,-0.99%,
CCCCCCCCCCCCCCCCBr,4.64% [at 19 µM],
Nc1nccs1,5.95%,
CCn1cc(C(=O)O)c(=O)c2cc(F)c(N3CCNCC3)nc21,4.74% [at 42.5 µM],
NC(=O)N(O)[C@@H]1C=C[C@H](Oc2cccc(Oc3ccc(F)cc3)c2)C1,-11.1%,
O=[N+]([O-])c1cccc(S(=O)(=O)NCCNS(=O)(=O)c2cccc([N+](=O)[O-])c2)c1,3.98% [at 42.5 µM],
CCCCC(CC)CNCC(CC)CCCC (stereo not given),4.35%,
N#C[C@@H]1C[C@@H]2C[C@@H]2N1C(=O)[C@@H](N)C12CC3CC(CC(O)(C3)C1)C2,3.61% [at 42.5 µM],
CCCCCCCCSCCO,-1.99%,
CCCCC1C(=O)N(c2ccccc2)N(c2ccc(O)cc2)C1=O (stereo not given),,29.8 µM (active)
ON(Cc1ccccc1)Cc1ccccc1,1.15%,
CC1CC(O)CC(C)(C)C1 (stereo not given),-0.99%,
CC#N,-2.39%,
CCCCCCOC(=O)C(C)C,-2.02%,
CCCc1c(OCCCOc2ccc(OCC(=O)O)cc2)ccc(C(C)=O)c1O,-0.198%,
C1COCO1,-0.521%,
C=CCOC(=O)/C=C\C(=O)OCC=C,4.72%,
